Each structure is given as a SMILES string. Where “and” joins values, the source holds several entries; their conditions need not be identical. Identical values can stand only once. Inconclusive results are not listed. Where a call stands in place of a potency, no number is given. Some structures have more than one record in an assay (separate samples or runs), and their calls can disagree. Calls of active or inactive are those of the source. The call rests on the fitted dose curve.

In PubChem BioAssay (Tox21) one finds Potency data, which are given here for 40 compounds.
Potency means the concentration at half of the fitted maximal effect.

The assay can be described thus: qHTS assay to identify small molecule agonists of the progesterone receptor (PR) signaling pathway - cell viability counter screen (AID 1346799). Further: nearly all actives have a fitted effect of over 45% in size. To be noted: PR-UAS-bla HEK293T viability, CellTiter-Glo luminescence, 16 h; series mostly up to 92.4 µM. An excerpt:
National Center for Advancing Translational Sciences [NCATS]
NIH Chemical Genomics Center [NCGC]
U.S. Environmental Protection Agency [EPA]
National Institutes of Environmental Health Sciences [NIEHS]
National Toxicology Program [NTP]
U.S. Food and Drug Administration [FDA]
Progesterone receptor (PR), a nuclear hormone receptor, plays an important role in development, metabolic homeostasis and reproduction. It is activated by the steroid hormone progesterone. Endocrine disrupting chemicals (EDCs) and their interactions with steroid hormone receptors like PR causes disruption of normal endocrine function. To identify the compounds that stimulate PR signaling, a PR-UAS-bla GripTite cell line i.e. PR-UAS-bla HEK293T (Invitrogen, Carlsbad, CA, USA) containing a beta-lactamase reporter gene under the control of an UAS response element was used to screen Tox21 10K compound library. The cytotoxicity of the Tox21 compound library against the PR-bla cell line was tested in parallel by measuring the cell viability using CellTiter-Glo assay in the same wells.
Tox21 Assay Protocol Summary:
PR-UAS-bla HEK293T cells were dispensed at 3,000 cells/5 uL of assay medium containing 2% charcoal stripped FBS per well into black wall/clear-bottom 1536-well plates using a Multidrop Combi (ThermoFisher Scientific, Waltham, MA) dispenser. After the assay plates were incubated at a 37C and 5% CO2 for 6 hr, 23 nL of compounds dissolved in DMSO, positive controls or DMSO only was transferred to the assay plate by a Pintool station (Kalypsys, San Diego, CA). The plates were incubated at 37C and 5% CO2 for 16 hr. Then 1 uL of LiveBLAzer B/G FRET substrate was added using a Flying Reagent Dispenser (FRD, Aurora Discovery, San Diego, CA), the plates were incubated at room temperature for 2 hours, and fluorescence intensity was measured by an Envision plate reader (PerkinElmer, Shelton, CT). For cell viability readout that measures cytotoxicity, 4 uL/well of CellTiter-Glo reagent was added into the assay plates using a FRD. After 30 min incubation at room temperature, the luminescence intensity in the plates was measured using a ViewLux (PerkinElmer) plate reader.
(In general: qHTS replaces the single test concentration by a dilution series.)
Regarding `CNC(=O)N(C)c1nnc(C(C)(C)C)s1`, the Potency entry was “inactive”. For the compound `C1=Cc2cccc3cccc1c23`, the Potency entry was “inactive”. Consider `Nc1ccncc1`, for which the Potency result was “inactive”. With `CC1(C)C(C=C(Cl)Cl)C1C(=O)OC(C#N)c1cccc(Oc2ccccc2)c1` (stereo not given) the entry was “inactive”; with `Brc1ccc(Oc2cc(Br)c(Br)cc2Br)c(Br)c1`, 38.6 µM (active) and 43.6 µM (active); with `Cc1ccc(N)c(N)c1`, “inactive”.

Take `O=C(Nc1ccc(Br)cc1)c1cc(Br)cc(Br)c1O`: the Potency entry was “inactive”. With `CCN(CC)N=O`, the Potency result was “inactive”. Take `c1nc[nH]n1`: the Potency entry is “inactive”. With `CC(C)Oc1cc(-n2nc(C(C)(C)C)oc2=O)c(Cl)cc1Cl` the entry was “inactive”; with `CN(C)C(=O)Nc1ccc(Cl)cc1`, “inactive”; with `COP(=S)(OC)Oc1ccc([N+](=O)[O-])cc1`, “inactive”. In the case of `O=[N+]([O-])c1c(Cl)c(Cl)c(Cl)c(Cl)c1Cl` it was “inactive”; in that of `CCN(CC)C(=O)SCc1ccc(Cl)cc1`, “inactive”; in that of `OCC(O)CO`, “inactive”. For the compound `O=C(NC(=O)c1c(F)cccc1F)Nc1ccc(Cl)cc1`, the Potency result was “inactive”. In the case of `CNC(=O)Oc1cccc2c1OC(C)(C)O2`, the Potency entry is “inactive”. In the case of `Cc1c(COC(=O)[C@@H]2[C@H](/C=C(\Cl)C(F)(F)F)C2(C)C)cccc1-c1ccccc1` it was “inactive and 54.3 µM (active)”; in that of `Nn1cnnc1`, “inactive”.

Turning to `CN(C)c1ccc(C(=O)c2ccc(N(C)C)cc2)cc1`, the Potency entry is “inactive”. In the case of `Nc1cccnc1`, the Potency result is “inactive”. As for `C=CC(=O)OCCO`, the Potency entry was “inactive”. As for `CCOP(=S)(OCC)O/N=C(\C#N)c1ccccc1`, the Potency entry was “inactive”. In the case of `O=C(O)CC[N+](=O)[O-]` it was “inactive”; in that of `CCN(CC)C(=O)/C(Cl)=C(\C)OP(=O)(OC)OC`, “inactive”.

Take `Nc1ccc(-c2ccc(N)c(N)c2)cc1N`: the Potency entry is “inactive”.

For the compound `CCCCC(CC)COC(=O)Cl` (stereo not given), the Potency entry is “inactive”.

Take `c1ccc(NNc2ccccc2)cc1`: the Potency result is “inactive”.

Turning to `CC(C)=CC1C(C(=O)OCc2coc(Cc3ccccc3)c2)C1(C)C` (stereo not given), the Potency result is “inactive”. Regarding `O=[N+]([O-])c1cccc2ccccc12`, the Potency result is “inactive”. In the case of `C[C@]12CCC(=O)C(O)=C1CC[C@@H]1[C@@H]2CC[C@]2(C)C(=O)CC[C@@H]12` it was “inactive”; in that of `Nc1ccc(Cl)c(Cl)c1`, “inactive”. With `C=CCc1ccc(OC)cc1` the entry was “inactive”. With `CC(C)C(=O)OCC(C)(C)C(OC(=O)C(C)C)C(C)C` (stereo not given), the Potency result was “inactive”.

For the compound `CCCCOCCOP(=O)(OCCOCCCC)OCCOCCCC`, the Potency entry is “inactive”. With `Cc1cc(Cl)ccc1OCCCC(=O)O` the entry was “inactive”. With `CCCCNC(=O)n1c(NC(=O)OC)nc2ccccc21` the entry was “inactive”. Regarding `c1ccc(P(c2ccccc2)c2ccccc2)cc1`, the Potency result was “inactive”. With `COc1ccc(C(CN(C)C)C2(O)CCCCC2)cc1` (stereo not given) the entry was “inactive”; with `Oc1cc(Cl)ccc1Cl`, “inactive”.
